The text below walks through data of PubChem BioAssay (EPA / NIEHS).

As usually defined, the AC50 is the concentration at which the activity in the assay is half-maximal.

Test [1] can be described thus: APR_HepG2_CellCycleArrest_24hr: Apredica 24-hour HepG2 Assay for Cell Cycle Arrest (AID 2282905).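 Further: cell cycle arrest scored as ratio of 2N to 4N nuclear DNA content.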 The note with it: imaging, actives raise or lower the signal. The gist of the method:
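Readout: Hoechst 33342 nuclear DNA content by high-content fluorescent imaging, six images/well, 20x. Human HepG2 liver cells, 24 hr compound exposure, 0.39–200 uM, final DMSO 0.5% v/v. Gain or loss fitted relative to DMSO baseline.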

The nature of test [2]: APR_HepG2_NuclearSize_24hr: Apredica 24-hour HepG2 Assay for Nuclear Size (AID 2282907). The following applies: high-content imaging, actives raise or lower the signal. The method in brief:
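Read-out: nuclear diameter from Hoechst 33342 (2 ug/mL) imaging of fixed HepG2 cells, 20x, six fields/well. Compounds ran at 0.39–200 uM for 24 hr, 0.5% DMSO final. Gain or loss was fitted bidirectionally relative to the DMSO baseline.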

Test [3] is described as follows: APR_HepG2_CellLoss_24hr: Apredica 24-hour HepG2 Assay for Cell Loss (AID 2282908).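 On AC50: fit in both directions so a hit may be cell loss or gain.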 The following applies: high-content imaging. The gist of the method: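 Read-out: Hoechst 33342-stained nuclei counted by automated fluorescence imaging after formaldehyde fixation and Triton permeabilization. Ten concentrations, 0.39 to 200 uM, duplicate wells, 0.5% DMSO final. Gain or loss of signal fitted relative to DMSO baseline.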

The nature of test [4]: APR_HepG2_MicrotubuleCSK_24hr: Apredica 24-hour HepG2 Assay for Microtubule CSK Stabilty (AID 2282909). The following applies: HepG2 microtubule cytoskeleton imaging, actives raise or lower the signal. The method in brief: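 Read-out: alpha-tubulin immunofluorescence intensity by automated high-content imaging of fixed HepG2 cells after 24 h compound treatment. Ten concentrations, 0.39 to 200 uM, in duplicate; DMSO 0.5% v/v. Taxol positive control; DMSO-normalized bidirectional curve fitting.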

Test [5] can be described thus: APR_HepG2_MitoMembPot_24hr: Apredica 24-hour HepG2 Assay for Mitochondrial Membrane Potential (AID 2282911). The note with it: imaging, actives raise or lower the signal. The gist of the method: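 HepG2, 24 hr dosing, 10 concentrations 0.39–200 uM, 0.5% DMSO final. Live-cell MitoTracker Red CMXRos 250 nM 30 min, then 3.7% formaldehyde fix. HCS fluorescence imaging, 20x; bidirectional fit vs DMSO baseline.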

Test [6] can be described thus: APR_HepG2_MitoMass_24hr: Apredica 24-hour HepG2 Assay for Mitochondrial Mass (AID 2282912). The note with it: high-content imaging, actives raise or lower the signal. The gist of the method:
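HepG2, 24 hr dosing, 10 concentrations 0.39–200 uM in duplicate, DMSO 0.5% final. MitoTracker Red CMXRos 250 nM, 30 min pre-fix; 3.7% formaldehyde fix. Imaging-based fluorescence intensity; gain/loss fit vs DMSO baseline.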

Test [7] is described as follows: APR_HepG2_CellCycleArrest_72hr: Apredica 72-hour HepG2 Assay for Cell Cycle Arrest (AID 2282914). The following applies: high-content imaging, actives raise or lower the signal. The method in brief:
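HepG2, 72 hr exposure, 10-point 0.39–200 uM, duplicate, 0.5% DMSO final. Fix 3.7% formaldehyde 30 min RT, Triton X-100 0.5%, Hoechst 33342 2 ug/mL. ArrayScan 20x, six fields/well; DNA content per nucleus; bidirectional fit vs DMSO.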

Test [8] in a line: APR_HepG2_CellLoss_72hr: Apredica 72-hour HepG2 Assay for Cell Loss (AID 2282915). The following applies: high-content imaging. The method in brief:
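Cell number comes from Hoechst 33342-labelled nuclei, imaged at 20x after 3.7% formaldehyde fixation. Dosing was 0.39–200 uM, ten concentrations in duplicate, 0.5% DMSO final, for 72 h. Bidirectional fit relative to DMSO baseline.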

The nature of test [9]: APR_HepG2_p53Act_24hr: Apredica 24-hour HepG2 Assay for p53 Activation (AID 2282913).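 Further: p53 protein immunofluorescence averaged per cell in HepG2 with Hoechst nuclei.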 The note with it: high-content imaging, actives raise or lower the signal. The method in brief:
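Read-out: Cy5 immunofluorescence for p53 in fixed, permeabilized HepG2, imaged by HCS with Hoechst-defined nuclei. Dosing was 24 hr at 0.39–200 uM in 0.5% DMSO. Curves were fitted bidirectionally relative to DMSO.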

Test [10] can be described thus: APR_HepG2_MitoticArrest_24hr: Apredica 24-hour HepG2 Assay for Mitotic Arrest (AID 2282910). The following applies: high-content imaging, actives raise or lower the signal. The method in brief: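 High-content imaging of fixed HepG2 cells labeled with Hoechst 33342 and anti-phospho-histone H3, after 24 h treatment. Ten concentrations 0.39 to 200 uM in duplicate, final DMSO 0.5%; changes fitted both directions relative to DMSO.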

Activity calls are given as the source filed them. How the source made its calls: active means hit-call score of the fitted dose curve at least 0.9, where 1 is the maximum; inactive means score below 0.9.

Take `O=Cc1ccccc1C=O`: the compound was called inactive in [1], in [2], in [3], in test [4], in test [5] and in test [6]. The call in [7] and in test [8] was inactive.

For the compound `OCC(O)CO`, the outcome in [1], in test [2], in [3], in test [4], in [5] and in test [6] was inactive. Further, the result in test [8] was inactive. Further, the AC50 in test [9] was 0.0391 µM (active).

As for `CCC(C)N(C)C(=O)c1cc2ccccc2c(-c2ccccc2Cl)n1` (stereo not drawn), the call in test [1], in test [2], in test [4] and in test [5] was inactive. The AC50 in test [3] is 64.9 µM (active); in test [6] it was 82.4 µM (active); in test [9], 66.9 µM (active); in test [8], 73.1 µM (active).

On to `Nc1nc(Cl)nc2c1ncn2[C@H]1C[C@H](O)[C@@H](CO)O1`, for which the call in test [1], in [4] and in [5] was inactive. Further, the AC50 in [2] is 0.0451 µM (active); in test [3], 0.0403 µM (active); in [6] it was 0.243 µM (active); in [9] it was 0.208 µM (active); in [7], 0.0388 µM (active); in test [8] it was 0.162 µM (active).

Take `Cc1cn([C@H]2C=C[C@@H](CO)O2)c(=O)[nH]c1=O`: the compound was called inactive in test [1], in test [2], in [3], in [4], in [10] and in test [5]. Also, the compound was called inactive in [6] and in [8].

With `CC1(C)C(=O)NC(=O)N1CO`, the call in [1], in test [2], in test [4], in [5], in test [6] and in [9] was inactive. Also, the concentration at half-maximal activity (AC50) is 108 µM (active) in test [3] and 120 µM (active) in test [8].

Take `CC(C)NCC(O)c1ccc(O)c(O)c1` (stereo not drawn): the result in [1], in test [2], in [3], in [4], in [10] and in [5] was inactive. Moreover, the compound was called inactive in [6]. The AC50 in [8] is 91.3 µM (active).

Turning to `CCCCc1nc2cccnc2n1Cc1ccc(-c2ccccc2-c2nnn[nH]2)cc1`, in test [1], the outcome was inactive. Besides, the AC50 was 51 µM (active) in [2]; 32.6 µM (active) in test [3]; 35.7 µM (active) in test [4]; 23.1 µM (active) in test [5]; 28.1 µM (active) in test [6]; 31.1 µM (active) in test [9]. The AC50 in test [8] was 65.2 µM (active).

For the compound `CN(C)C(=O)NC1(c2ccccc2)CCN(CCC[C@]2(c3ccc(Cl)c(Cl)c3)CCCN(C(=O)c3ccccc3)C2)CC1`, the AC50 in [1] is 24.7 µM (active); in test [3] it was 24.9 µM (active); in test [4] it was 8.32 µM (active); in test [10], 16.3 µM (active); in test [6] it was 15.4 µM (active); in test [9], 14.8 µM (active). The AC50 in [8] was 16 µM (active). Further, the call in [2], in test [5] and in test [7] was inactive.

For `Oc1ccccc1O`, the outcome in test [1], in test [2], in test [3], in test [4], in test [10] and in [5] was inactive. The call in test [6] and in test [9] was inactive. Further, the results for the AC50 in test [7] and in [8] were 36.4 µM (active) and 36.8 µM (active), respectively.

As to `CCCC(=O)O`, the compound was called inactive in test [1], in [2], in [3], in [4], in test [10] and in test [5]. The compound was classed as inactive in test [6] and in test [8].

As for `CC(=O)S[C@H](C(=O)N[C@H]1Cc2ccccc2[C@H]2CCC[C@@H](C(=O)O)N2C1=O)C(C)C`, the compound was called inactive in [1], in test [2], in [3], in test [4], in [10] and in test [5]. Besides, the compound was classed as inactive in [6], in [9], in test [7] and in test [8].

`CCCCCCC(CCCCCCCCCCC(=O)OCC(COC(C)=O)OC(C)=O)OC(C)=O` (stereo not drawn): the compound was called inactive in test [1], in test [2], in test [4], in test [10], in test [5] and in test [6]. For the same compound, the compound was classed as inactive in [9], in test [7] and in test [8].

For the compound `NCCOCCOCCN`, the AC50 in [1] was 0.998 µM (active); in test [3], 92.3 µM (active); in test [4] it was 170 µM (active); in test [10], 14.3 µM (active); in test [5], 107 µM (active); in test [6] it was 45.3 µM (active). Further, the AC50 is 83.7 µM (active) in test [9], 18.6 µM (active) in test [7] and 16.6 µM (active) in test [8]. Besides, in [2], the result was inactive.

In the case of `Nc1nc(=S)c2[nH]cnc2[nH]1`, the outcome in [1], in [2], in [4], in [10], in test [5] and in test [6] was inactive. For the same compound, the AC50 in [3] was 21.4 µM (active); in test [7] it was 63.2 µM (active); in [8] it was 17.9 µM (active).

For `CCCCCCCCCCCCCCOS(=O)(=O)O`, the AC50 in [1] was 110 µM (active); in test [3], 117 µM (active); in test [10], 109 µM (active); in test [9] it was 100 µM (active); in test [8] it was 110 µM (active). Moreover, the call in test [2], in [4], in test [5], in test [6] and in [7] was inactive.

Take `O=[Si]=O`: the outcome in test [1], in test [2], in test [3], in [4], in test [10] and in [5] was inactive. The result in [6], in test [9] and in [7] was inactive. Further, the AC50 in test [8] is 61.4 µM (active).

For `CCCCCCC(C=O)=Cc1ccccc1`, the outcome in [1], in [2], in test [3], in test [4], in test [10] and in test [5] was inactive. For the same compound, the AC50 in test [6] was 53.5 µM (active); in [8], 50.2 µM (active).

With `Oc1ccc(O)cc1`, the outcome in test [1], in test [2], in [3], in test [4], in test [10] and in test [5] was inactive. For the same compound, the AC50 was 51.4 µM (active) in test [6], 19 µM (active) in test [9], 100 µM (active) in test [7] and 71.7 µM (active) in test [8].

As for `COc1ccc(OC(F)(F)F)cc1CN[C@H]1CCCN[C@H]1c1ccccc1`, the AC50 in test [1] was 29.2 µM (active); in [2] it was 33.4 µM (active); in test [3], 45.8 µM (active); in [6] it was 66.7 µM (active); in [9] it was 24.9 µM (active); in test [8], 27.5 µM (active). The compound was classed as inactive in test [4], in test [5] and in test [7].
